# Sampled rows, rich in hits. Any-hit rate of the full collection: about 21%.
# DRD3 agonist: qHTS of D3 Dopamine Receptor Agonist: qHTS; D(3) dopamine receptor (Homo sapiens), P35462; D3R DiscoveRx beta-arrestin cells, luminescence, 90 min; max activation, %; 410,000 compounds, 0.58% hits; in the data active means max activation above about 30%; further: 0% is about no effect
# Target sequence (P35462 whole entry, looked up): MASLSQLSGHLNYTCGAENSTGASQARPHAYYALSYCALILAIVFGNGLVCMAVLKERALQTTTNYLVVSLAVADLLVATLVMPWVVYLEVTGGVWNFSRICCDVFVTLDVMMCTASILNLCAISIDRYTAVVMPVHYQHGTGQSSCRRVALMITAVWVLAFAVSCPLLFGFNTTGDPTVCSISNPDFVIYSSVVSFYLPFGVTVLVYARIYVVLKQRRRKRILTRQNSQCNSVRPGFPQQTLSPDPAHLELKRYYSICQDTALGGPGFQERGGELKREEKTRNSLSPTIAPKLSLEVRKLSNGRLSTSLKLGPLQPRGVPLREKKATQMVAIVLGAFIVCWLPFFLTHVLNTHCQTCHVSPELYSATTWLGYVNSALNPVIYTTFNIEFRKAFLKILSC
#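 Agonist-mode cell screen: cells plated at 1500/well and incubated overnight at 37 °C, then exposed to library compounds for 90 min at 37 °C. Detection reagent was added for 30–60 min at room temperature, and luminescence was read.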
# IL1B secr inh: qHTS for Inhibitors of Inflammasome Signaling: IL-1-beta AlphaLISA Primary Screen | activity change, % at 57.5 µM | 360,000 compounds, 4.7% hits | THP-1 LPS/ATP IL-1B secretion, AlphaLISA, 16 h; hits give low values; in the data active means activity change below about -50%; inconclusive means mostly about -30% to -49%; further: on the % scale 0 is the no-effect control and ±100 the full control effect
#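 Secreted IL-1B measured by AlphaLISA bead assay after 16 h compound exposure of THP-1 cells; compounds (final up to 57.5 uM) added 1 h before LPS (250 ng/mL) and ATP (1.25 mM) stimulation; lower signal means less secretion.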
# TDP1 cell noCPT: qHTS for Inhibitors of human tyrosyl-DNA phosphodiesterase 1 (TDP1): qHTS in cells in absence of CPT | DT40 Tdp1-/- hTDP1 cells, no CPT, ATP luminescence, 48 h | Potency, µM (series often up to 46.2 µM), for inactives: top-dose activity change, negative = growth inhibition, actives largely listed as inhibitors | 420,000 compounds, 15% hits | AID 686978, 2013; further: potency means the concentration at half of the fitted maximal effect; on the % scale 0 is the no-effect control and ±100 the full control effect; nearly all actives have a fitted effect of over 55% in size
#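 Chicken DT40 Tdp1-/- cells stably complemented with human TDP1 were seeded at 400 cells/well with DMSO in place of 20 nM camptothecin. After compound pinning, cells grew at least 48 hr at 37 °C; viability read by CellTiter-Glo luminescence.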
# DT40 TDP1 CPT: qHTS for Inhibitors of human tyrosyl-DNA phosphodiesterase 1 (TDP1): qHTS in cells in presence of CPT. chicken DT40 Tdp1-/-;hTDP1 cells + 20 nM CPT, ATP luminescence, 48 h. Potency, µM (titrated, usually from 46.2 µM), without a hit: at the highest dose activity change, negative = growth inhibition, most hits filed as inhibitors. 420,000 compounds, 12% hits; further: potency means the concentration at half of the fitted maximal effect; on the % scale 0 is the no-effect control and ±100 the full control effect; nearly all actives have a fitted effect of over 55% in size
#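 Chicken DT40 Tdp1-/- cells stably complemented with human TDP1 were seeded at 400 cells/well in medium containing 20 nM camptothecin, exposed to pin-transferred compounds, and grown at 37 °C for at least 48 hr. Viability was read as ATP luminescence.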
# D3 antag: qHTS of D3 Dopamine Receptor Antagonist: qHTS; D(3) dopamine receptor (Homo sapiens), P35462; D3R cells, DiscoveRx beta-arrestin luminescence, antagonist mode; hits give low values; max response, negative = inhibition, %; 360,000 compounds, 2.5% hits; in the data active means max response below about -50%; inconclusive means no clear call, values can overlap the other calls; further: on the % scale 0 is the no-effect control and ±100 the full control effect
#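 Cells plated overnight at 1500 cells/well, then exposed to library compounds with dopamine controls for 90 minutes at 37 degrees C. DiscoveRx reagent added for 30–60 minutes at room temperature; luminescence read, quantitative HTS format.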
# ClpP mod: qHTS Assay for Activators of ClpP; Potency, µM (top dose mostly 57.5 µM), for the others: at the top dose activity change, negative = active; 340,000 compounds, 1.9% hits; purified B. subtilis ClpP, FRET peptide cleavage, 20 min; ATP-dependent Clp protease proteolytic subunit (Bacillus subtilis (strain 168)), P80244; active means well fitted falling curve with a large enough effect; inconclusive means small, poorly fitted or top-dose-only effect; inactive means no such curve, though single readings can be large or run the other way; further: potency means the concentration at half of the fitted maximal effect; the source files actives as falling curves though it sought activators and does not explain the sign; nearly all actives have a fitted effect of over 65% in size
# Target sequence (P80244 whole entry, looked up): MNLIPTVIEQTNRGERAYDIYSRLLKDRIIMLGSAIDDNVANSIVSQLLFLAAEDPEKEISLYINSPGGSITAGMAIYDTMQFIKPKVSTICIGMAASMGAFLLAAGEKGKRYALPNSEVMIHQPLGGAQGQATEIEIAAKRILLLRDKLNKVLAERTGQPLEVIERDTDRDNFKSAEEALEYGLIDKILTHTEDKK
#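 ClpP 10 microg/mL final, pH 8 Tris/KCl buffer with BSA, glycerol, Tween-20; compound pinned in; FRET-FV substrate; RT 20 min; Ex320/Em430; ΔFRET vs ADEP 5.8 microM, DMSO, no enzyme.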
# Starred values were filed as active, the others as inactive; ? = inconclusive; · = not tested or not shown. Unless noted, the call rests on the fitted dose curve; in most records, active means well fitted inhibition curve with a large enough effect; inconclusive means small, poorly fitted or top-dose-only effect; inactive means flat fitted curve, though single readings scatter.
SMILES,DRD3 agonist,IL1B secr inh,TDP1 cell noCPT,DT40 TDP1 CPT,D3 antag,ClpP mod
CCOCCCNCc1cn(-c2ccc(F)cc2F)nc1-c1ccccc1C,-34,-77*,16µM*,15µM*,-26,-1%
CCN(CC(=O)Nc1ccccc1C(F)(F)F)C(=O)c1cccc(N2C(=O)CCC2=O)c1,-10,10,-13%,1%,-6,1%
O=C(c1ccccc1[N+](=O)[O-])N1CCN(c2ccc(N3CCOCC3)nn2)CC1,-3,12,-4%,-6%,1,2%
COc1cccc(C(C)(O)c2nc(-c3cccc(C#N)c3)cs2)c1 (configuration not stated),12,-24,13µM*,18µM*,21,1%
Cc1c(C(=O)N2CC(C)OC(C)C2)oc2ccccc12 (configuration not stated),-1,-20,-11%,-13%,-72*,-1%
Cc1ccc2oc(=O)n(CCCOc3ccc(Cl)cc3)c2c1,-20,·,?,?,·,1%
COc1cc(NC(=O)c2oc3c(c2C)-c2nn(Cc4cccc(Cl)c4)cc2CC3)cc(OC)c1,3,·,?,?,·,20µM*
CCCCNC(=O)CCn1c(=O)c2cccn2c2ccc(F)cc21,-19,-4,?,?,-20,-5%
C=C(C)Cn1c(-c2ccc(OC)cc2)nc2ccccc21,-4,-1,15µM*,13µM*,0,?
O=C(c1ccccc1)C1CCN(C(=O)c2c(F)cccc2F)CC1,10,?,14%,-7%,1,0%
CC(=O)Oc1ccc(-c2ccc(C(=O)Nc3cccc(S(=O)(=O)N4CCOCC4)c3)cc2)cc1,-1,-119*,16µM*,23µM*,2,·
COc1cccc(CN2CCN(C(=S)NCc3ccc(Cl)cc3)CC2)c1,1,-27,21µM*,?,1,-4%
Cc1ccccc1OCCC(=O)N(Cc1ccccc1)c1c(N)n(Cc2ccccc2)c(=O)[nH]c1=O,-5,-3,-10%,?,-12,-3%
Cc1c(C(=O)NCc2ccc3c(c2)OCCO3)sc(=O)n1Cc1ccccc1C#N,2,-15,16µM*,?,37,-3%
O=C(CCCCn1c(=O)[nH]c2ccsc2c1=O)N1CCN(c2cccc(C(F)(F)F)c2)CC1,7,·,9.2µM*,12µM*,·,-2%
COc1cc(OC)cc(-c2cc3nc(C)c(CCC(=O)Nc4ccc(F)c(Cl)c4)c(C)n3n2)c1,0,·,16µM*,18µM*,·,-8%
CCc1ccccc1NC(=O)CCc1nc(-c2cccs2)no1,-8,5,1%,-19%,-2,1%
Cc1nc2cc(-c3cccc(F)c3)nn2c(C)c1CCC(=O)NC(C)c1ccccc1 (configuration not stated),4,·,?,?,·,4%
Cc1ccc2c(=O)c(C(=O)c3ccc(F)cc3)cn(CC(=O)NCCc3ccccc3)c2n1,-18,·,-21%,-25%,·,-4%
COc1ccc(CNC(=O)C[C@H]2C(=O)N(Cc3ccc(OC)cc3)C[C@@H]2Cc2ccccc2)cc1,-12,5,8.9µM*,21µM*,?,-2%
Nc1ccccc1C(=O)CC(N)C(=O)O (configuration not stated),·,·,-16%,-3%,·,·
Cc1cccc2c1-c1sc(C(=O)N(C)c3cccc(Cl)c3)cc1CO2,-1,·,?,16µM*,·,?
CCOCCc1nnc(NC(=O)C(=O)c2cc(C)n(-c3cccc(Cl)c3)c2C)s1,5,·,?,-20%,·,0%
CCN(CC)CCNc1ccc2nnc(CCNS(=O)(=O)c3ccc(C)cc3)n2n1,-4,-23,2%,-13%,-12,-8%
COC(C[C@@H]1O[C@@H]1C(=O)COCc1ccccc1)OC,-10,51,?,18µM*,-2,-5%
SMILES,DRD3 agonist,IL1B secr inh,TDP1 cell noCPT,DT40 TDP1 CPT,D3 antag,ClpP mod
O=C(Nc1ccc2c(c1)OCCO2)C1c2ccccc2OCC(=O)N1CCc1ccccc1 (configuration not stated),7,-14,-2%,-1%,1,-1%
COc1ccc(NC(=O)C2CC(=O)n3cnnc3S2)cc1 (configuration not stated),-1,-4,4.6µM*,2.3µM*,-5,2%
COc1ccc(CCC(=O)NC2CC(=O)N(c3ccc(F)cc3)C2)cc1 (configuration not stated),-17,·,-6%,2%,·,-1%
COc1ccc(C(CNC(=O)Nc2cccc(C)c2)N2CCN(C)CC2)cc1 (configuration not stated),-2,-29,21%,-12%,2,-1%
COc1ccc(C(CC(=O)c2ccc(C)cc2)C(C#N)C#N)cc1OC (configuration not stated),1,-100*,5.2µM*,4.1µM*,?,0%
COc1ccccc1/C=N/NC(=O)CO,14,27,-8%,-12%,23,·
Cc1ccc(C)c(N2CCN(C(=O)c3ccc(-c4nc(COc5ccccc5)c(C)o4)cc3)CC2)c1,6,·,15µM*,23µM*,·,-5%
Cc1c(C(=O)N2CCCCC2)oc2ccc(S(=O)(=O)N3CC(C)CC(C)C3)cc12 (configuration not stated),-4,?,13µM*,18µM*,27,-19%
Cc1ccc(-c2c(C#N)c(N)n3c(nc4ccccc43)c2C#N)cc1,8,-24,16µM*,21µM*,6,-2%
O=C(N/N=C/c1cc([N+](=O)[O-])ccc1O)C(O)(c1ccccc1)c1ccccc1,-23,182,16µM*,?,-55*,·
CCCCN(C(=O)CCCSc1nc2ccccc2[nH]1)c1c(N)n(Cc2ccccc2)c(=O)[nH]c1=O,2,-90*,-3%,6%,1,-3%
O[C@H]1C[C@H](c2ccccc2)N(Cc2cccs2)C[C@@H]1n1cc(C2CC2)nn1,0,-10,21µM*,?,0,2%
Cc1cc(NC(=O)c2ccccc2NS(=O)(=O)c2c(C)c(C)cc(C)c2C)no1,10,24,?,?,7,28µM*
NC(=O)c1ccccc1OCC(=O)Nc1ccc2c(c1)OCCO2,-9,-21,-27%,-22%,-22,-1%
COc1ccc(CCn2nc(C)c([N+](=O)[O-])c2C)cc1,2,14,2%,-30%,-1,0%
COC[C@H]1CCCN1c1ccc2c(c1)O[C@@H](COCc1ccccc1)CN([C@H](C)c1ccccc1)S2(=O)=O,-4,-9,13µM*,9.2µM*,-22,5.6µM*
COc1cc2c(c(OC)c1OC)C(=O)C(=Cc1ccccc1)O2,4,-21,?,?,4,-5%

# Screening results from PubChem.
